Assay results published in PubChem BioAssay AID1631 (National Center for Advancing Translational Sciences (NCATS), 2009).
Among all 260,000 compounds or so, about 890 (0.34%) were called active. A call without a number means that no potency is given here. Inconclusive results (about 1%) are left out. The full list was thinned out, with actives kept by preference. A number with no mark means an inactive call. Calls follow the shape of the dose curve; as a rule, active = well fitted activation curve with a large enough effect; inconclusive = small, poorly fitted or top-dose-only effect; inactive = no such curve, though single readings can be large or run the other way.

target: Pyruvate kinase PKM (Homo sapiens) (UniProt P14618); experiment: qHTS Assay for Activators of Human Muscle isoform 2 Pyruvate Kinase; conditions: purified PKM2, Kinase-Glo ATP luminescence; Potency: activation; series mostly up to 57.5 µM; also: nearly all actives have a fitted effect of over 55% in size
Sequence (P14618 whole entry, looked up, canonical isoform): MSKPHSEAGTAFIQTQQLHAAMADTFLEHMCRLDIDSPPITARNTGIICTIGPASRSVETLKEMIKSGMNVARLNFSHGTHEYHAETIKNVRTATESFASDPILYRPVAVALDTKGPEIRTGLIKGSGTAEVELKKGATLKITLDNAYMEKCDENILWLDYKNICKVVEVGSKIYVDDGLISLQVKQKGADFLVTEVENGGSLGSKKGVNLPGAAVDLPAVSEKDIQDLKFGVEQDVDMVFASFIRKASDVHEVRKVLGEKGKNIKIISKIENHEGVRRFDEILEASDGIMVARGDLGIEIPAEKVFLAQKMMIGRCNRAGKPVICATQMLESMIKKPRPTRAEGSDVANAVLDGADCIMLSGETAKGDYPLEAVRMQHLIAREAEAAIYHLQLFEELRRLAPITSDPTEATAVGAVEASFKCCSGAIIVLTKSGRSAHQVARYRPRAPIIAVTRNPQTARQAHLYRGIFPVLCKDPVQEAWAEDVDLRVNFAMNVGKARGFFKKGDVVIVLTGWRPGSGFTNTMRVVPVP
Summary of the method: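 Kinase-Glo luminescence reports ATP generated from ADP (0.1 mM) and PEP (0.5 mM) by purified hPK-M2 after 1 h at room temperature, pH 7.2 imidazole buffer; intermediate enzyme activity allows detecting inhibitors and activators.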
Potency is read from the fitted curve at half-maximal effect.

Compound | Potency | activation
COc1ccccc1N1CCN(C(=O)CCS(=O)(=O)c2ccc3c(c2)NC(=O)C(C)S3)CC1 (stereo not drawn) | inactive | 
O=C(Nc1cccc(F)c1)NC1CCCc2ccccc21 (stereo not drawn) | inactive | 
O=C(NCC1CCCO1)c1cc2c([nH]c3ccccc32)c(-c2ccc(F)cc2)n1 (stereo not drawn) | inactive | 
O=c1cc(Cn2nnc(-c3ccc(Cl)cc3)n2)nc2sccn12 | 14.1 µM (active) | 
CC[C@]1(c2ccccc2OC)C(=O)N(C(=O)OC)N1C(=O)OC | inactive | 
Cc1cccc(-n2ncc(Cl)c(Cl)c2=O)c1 | inactive | 
CCOc1cc(-c2cc(-c3ccc(NC(C)=O)cc3)nc(N)c2C#N)ccc1O | inactive | 
CCOC(=O)c1cccc(NC(=O)C2CCN(c3ncnc4c3nc3n4CCCCC3)CC2)c1 |  | 0.194% [at 0.46 µM, 0% is enzyme alone, no compound]
CCCn1c(C2CCCN2c2nc(-c3ccc(C)cc3)cs2)nc2cc(Cl)c(N3CCCCC3)cc21 (stereo not drawn) | inactive | 
CSc1ccc(S(=O)(=O)N2CCC(C(=O)NCCc3ccccc3)CC2)cc1 | inactive | 
FC(F)(F)c1cccc(Nc2ncnc3ccccc23)c1 | inactive | 
CC(=O)N1c2ccc(S(=O)(=O)N3CCCC(C(=O)Nc4cccc(F)c4)C3)cc2CC1C (stereo not drawn) | inactive | 
CCCOC1CCCN(C(=O)c2cc(COc3cncc(Cl)c3)on2)C1 (stereo not drawn) | inactive | 
COc1ccc(CNS(=O)(=O)c2cc(-c3cc(C)no3)ccc2C(C)C)cc1 |  | 2.22% [at 0.46 µM, 0% is enzyme alone, no compound]
COc1ccc(NC(=O)CSc2nc3ccccc3c(=O)n2C)cc1 | inactive | 
Cc1ccc(S(=O)(=O)N2CCN(C)CC2)cc1 | inactive | 
O=C(CCCCCn1c(=S)[nH]c2ccsc2c1=O)NC1CCCCC1 |  | 13.9% [at 0.46 µM, 0% is enzyme alone, no compound]
CC(=O)c1ccc2c(ccc3ccccc32)c1 | inactive | 
C=CCn1c(SCc2csc(C)n2)nc2scc(-c3ccc(C)o3)c2c1=O | 10 µM (active) | 
COc1ccc(N2CCN(S(=O)(=O)CCNC(=O)C34CC5CC(CC(C5)C3)C4)CC2)cc1 | inactive | 
Cc1ccc(S(=O)(=O)NC2CCCCCC2)cc1C(N)=O | inactive | 
NC(=S)c1ccc(C(N)=S)o1 | 15.8 µM (active) | 
O=C(NCc1cccs1)C1CCN(S(=O)(=O)c2ccc3c(c2)OCCO3)CC1 | 3.98 µM (active) | 
CSc1ccc(S(=O)(=O)Nc2cccc(F)c2)cc1 | inactive | 
O=S(=O)(c1ccc2c(c1)OCCO2)N1CCc2ccccc21 | inactive | 
COc1ccccc1CN1CCN(C(c2ccccc2)c2ccccc2)CC1 | inactive | 

Compound | Potency | activation
CC(=O)c1ccc(N2CCN(C(=O)c3ccc4nc[nH]c4c3)CC2)cc1 | inactive | 
CC1CCCCC1NC(=O)CCS(=O)(=O)c1ccc2c(c1)NC(=O)CO2 (stereo not drawn) |  | 0.549% [at 0.46 µM, 0% is enzyme alone, no compound]
COc1ccc(N2CCN(S(=O)(=O)c3ccc4c(c3)NC(=O)C(C)C(=O)N4)CC2)cc1 (stereo not drawn) | inactive | 
COc1ccc(Cl)cc1NC(=O)c1cccc(N2C(=O)C3CC=CCC3C2=O)c1 (stereo not drawn) | inactive | 
CCC(=O)Nc1c(S(=O)(=O)c2ccccc2)c2nc3ccccc3nc2n1Cc1ccccc1 | inactive | 
Cc1cccc(N2CCN(C(=O)c3cccc(N4C(=O)C5C6C=CC(C6)C5C4=O)c3)CC2)c1C (stereo not drawn) | inactive | 
Cn1c(SCC(=O)N2CCCCC2)nc2c(c1=O)SCC2 | inactive | 
CN(C(=O)CC1C(=O)NCCN1Cc1ccc(F)cc1Cl)C1CCCCC1 (stereo not drawn) | inactive | 
COc1ccc(N(C(=O)c2snc(C(N)=O)c2N)C(C(=O)NC2CCCC2)c2ccc(C)o2)c(OC)c1 (stereo not drawn) | inactive | 
COc1ccc(CCNS(=O)(=O)c2cc3c(cc2C)NC(=O)CO3)cc1OC | inactive | 
Cc1ccc(NS(=O)(=O)c2cc3c(cc2C)NC(=O)CO3)cc1 | 5.62 µM (active) | 
CC(C)NS(=O)(=O)c1ccc(OCC(=O)NC2CCCCCC2)cc1 | inactive | 
CCc1nnc(NC(=O)c2c(O)c3c([nH]c2=O)CCCC3)s1 | inactive | 
O=C(Cc1ccc(Cl)cc1)NC(=S)Nc1ccccc1O | inactive | 
CCC1CCCCN1C(=S)Nc1ccc(S(=O)(=O)Nc2ncccn2)cc1 (stereo not drawn) | inactive | 
O=C(Cc1ccc(Cl)c(Cl)c1)Nc1ccc(SC(F)F)cc1 | inactive | 
C=CC(=O)c1ccc2ccccc2c1 | 10 µM (active) | 
CCCn1c(CCNc2nc(-c3ccc(OC)cc3)cs2)nc2ccccc21 | inactive | 
O=C(c1cc(C(=O)N2CCN(c3ccc(F)cc3)CC2)cc([N+](=O)[O-])c1)N1CCN(c2ccc(F)cc2)CC1 | inactive | 
Nc1c(Cl)cc(-c2csc(N3CCCC3c3nc4cc(Cl)c(Cl)cc4n3CCOCCO)n2)cc1Cl (stereo not drawn) | inactive | 
CCOC(=O)c1cc(C(=O)Nc2ccc(S(=O)(=O)Nc3ccc(OC)cc3)cc2)nn1C | inactive | 
COc1cccc(CC(=O)Nc2nc(-c3ccc(OC)c(OC)c3)cs2)c1 | inactive | 
COc1ccc(-n2cc(-c3ccccc3)c3c(=S)nc[nH]c32)cc1 |  | -7.56% [at 0.46 µM, 0% is enzyme alone, no compound]
Cc1ccc(S(=O)(=O)c2c(N)n(C)c3nc4ccccc4nc23)cc1 | 12.6 µM (active) | 
O=S(=O)(NC1CCCCC1N1CCN(c2ccccc2F)CC1)c1ccccc1 (stereo not drawn) | inactive | 
Cc1ccccc1C(=O)N1CCN(c2ccc(NC(=O)c3cccs3)cc2)CC1 | inactive | 

Compound | Potency | activation
O=C(Nc1cccc(-n2cnnn2)c1)c1cccnc1 | inactive | 
CCN(CC)CCn1c(N)c(S(=O)(=O)c2ccccc2)c2nc3ccccc3nc21 | inactive | 
O=C(CCCC(=O)N1CCN(c2cccc(Cl)c2)CC1)c1ccccc1 | inactive | 
CN1CCCN(S(=O)(=O)c2ccc3c(c2)OCCO3)CC1 | 3.55 µM (active) | 
O=C(Nc1ccc(C(=O)N2CCCCC2)cc1)c1cccc([N+](=O)[O-])c1 | inactive | 
Cc1c(C=O)c2ccccc2n1CCOc1ccccc1 | inactive | 
CN(C)N=Nc1ccc2nc[nH]c2c1 | 10 µM (active) | 
COC(=O)c1ccc(COc2ccc(/C=C/C(=O)c3ccc(OC)c(CSCC(=O)O)c3)cc2OC)cc1 | inactive | 
Cc1ccc(C(=O)c2coc3ccc(O)c(CN(C)C)c23)cc1 | inactive | 
Cc1nc(SCC(=O)N2CCc3ccccc3C2)c2c(C)c(C)sc2n1 | inactive | 
N=c1oc2ccccc2cc1C(=O)NCc1ccccc1 | inactive | 
C/C(=N\N(C)C)c1ccc(OCCOc2ccc([N+](=O)[O-])cc2)cc1 | inactive | 
O=C(CNc1cccc(S(=O)(=O)N2CCCCC2)c1)Nc1ccccc1F | inactive | 
CC1CCN(C(=S)NC(=O)c2ccccc2Br)CC1 | inactive | 
Oc1ccc(C2Nc3cccc4cccc(c34)N2)cc1 | inactive | 
O=C(NCc1ccccn1)C1CCN(S(=O)(=O)c2ccc(Br)cc2)CC1 | inactive | 
c1ccc(Cc2ccc(OCCn3ccnc3)cc2)cc1 | inactive | 
CCC(C)C(=O)Nc1ccccc1N1CCN(c2ccc(F)cc2)CC1 (stereo not drawn) | inactive | 
O=C(N/N=C/c1cccc(OCc2ccccc2)c1)c1ccc(Br)o1 | inactive | 
O=C(CC1C(=O)NCCN1C(=O)c1ccc([N+](=O)[O-])cc1)Nc1cccc(Cl)c1 (stereo not drawn) | inactive | 
COc1ccccc1CCNS(=O)(=O)c1cn(C)nc1C | inactive | 
COc1ccc(-n2nc(C(=O)NCC(=O)N3CCN(c4ccccc4OC)CC3)c3ccccc3c2=O)c(OC)c1 | inactive | 
O=C(NCc1ccco1)c1cccn2c(=O)c3c4c(sc3nc12)CCCC4 | 25.1 µM (active) | 
COc1cccc(Nc2nnc(SCC(=O)N3CC(=O)Nc4ccccc43)s2)c1 | inactive | 
CCN(C(=O)C1CCCN(c2nc(-c3ccc(OC)cc3)no2)C1)c1ccc(OC)cc1 (stereo not drawn) | inactive | 
CSc1nc2ccc(S(=O)(=O)N3CCc4ccccc43)cc2s1 | 2.24 µM (active) | 

Compound | Potency | activation
O=C(Nc1nc2ccc([N+](=O)[O-])cc2s1)c1ccc(S(=O)(=O)N2CCCc3ccccc32)cc1 | inactive | 
COC(=O)c1[nH]c2ccccc2c1NC(=O)CN1CCCc2ccccc21 | 28.2 µM (active) | 
COc1ccc(OCc2cc(C(=O)N3CCCC3)no2)c2ccccc12 | inactive | 
O=C(Nc1ccc(N2CCOCC2)c(Cl)c1)c1ccc(S(=O)(=O)N2CCOCC2)cc1 | inactive | 
O=C(NC(=S)NC1CCCCC1)c1ccc(Cl)cc1 | inactive | 
CC/C(O)=N\S(=O)(=O)c1ccc(N=NN(C)C)cc1 | inactive | 
CC(=O)CCC(=O)c1ccc2ccccc2c1 | inactive | 
CCCC(C(=O)NC1CCCC1)N(C(=O)Cn1nnc(-c2ccc(C)o2)n1)c1cccc(O)c1 (stereo not drawn) | inactive | 
CCCNC(=O)c1ccc(N2CCC3(CC2)CC(c2ccc(Cl)cc2)=NO3)c([N+](=O)[O-])c1 | inactive | 
COc1ccc(C(=O)NCC(=O)N/N=C/c2cccnc2)cc1 |  | 0.538% [at 0.46 µM, 0% is enzyme alone, no compound]
CCOc1ccccc1NC(=S)N1CCN(c2cccc(C)c2C)CC1 |  | -8.49% [at 11.5 µM, 0% is enzyme alone, no compound]
CCCCC(C(=O)NC(C)(C)C)N(Cc1ccccc1)C(=O)c1snc(C(N)=O)c1N (stereo not drawn) | inactive | 
CCOC(=O)c1csc(CCNC(=O)c2oc3c(Cl)cc(C)cc3c2C)n1 | inactive | 
O=C(O)c1cccc2c1C(=O)N(C1CCCC1)C2 | inactive | 
CCOc1cc(/C=C(\C#N)c2nc(-c3cccs3)c(NC(C)=O)s2)ccc1O | inactive | 
Nc1nnc(SCn2nnc3ccccc3c2=O)s1 | inactive | 
COc1ccc(C2CC(c3ccc([N+](=O)[O-])cc3)=NN2C(C)=O)cc1 (stereo not drawn) | 12.6 µM (active) | 
COc1ccc(-c2nn(-c3ccccc3)cc2/C=C2/SC(=S)N(CCCC(=O)O)C2=O)c(C)c1 |  | -3.19% [at 11.5 µM, 0% is enzyme alone, no compound]
Cc1cc(C)c(SCCc2ccncc2)c(C)c1 | inactive | 
O=C(NCc1ccc(Cl)cc1)C1CCN(S(=O)(=O)c2cccs2)CC1 | inactive | 
O=[N+]([O-])c1ccc2c(c1)Nc1nc3ccccc3nc1N2 | inactive | 
CS(=O)(=O)Nc1ccc(C2=NN(S(C)(=O)=O)C(c3cccs3)C2)cc1 (stereo not drawn) | inactive | 
S=C(Nc1ccc(Br)cc1)NC1CCN(Cc2ccccc2)CC1 | inactive | 
CCn1c(=O)c(=O)n(CC)c2cc(S(=O)(=O)N3CCc4ccccc43)ccc21 | inactive | 
CCSc1nsc(NC(=O)Nc2ccccc2OC)n1 | inactive | 
